Active and inactive are the calls of the source. The calls were made as follows: active = hit-call score of the fitted dose curve at least 0.9, where 1 is the maximum; inactive = score below 0.9.
Columns and labels:
[1] = read-out: TIMP metallopeptidase inhibitor 1 (TIMP1), TIMP1 (gene 7076); test: BSK_hDFCGF_TIMP1: BioMAP Diversity Plus: hDFCGF Assay for TIMP metallopeptidase inhibitor 1 (TIMP1) Biomarker Activity (AID 2283062); details: primary human foreskin fibroblasts; actives raise or lower the signal
Outline: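 ELISA readout of TIMP-1 from human dermal foreskin fibroblast cultures 24 h post-dosing. Curves were fitted in both directions against DMSO baseline, with SRB total-protein staining in parallel cultures as a cytotoxicity check.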

[2] = read-out: Monokine induced gamma interferon (MIG), CXCL9 (gene 4283); test: BSK_hDFCGF_MIG: BioMAP Diversity Plus: hDFCGF Assay for Monokine induced gamma interferon (MIG) Biomarker Activity (AID 2283063); details: primary human foreskin fibroblasts; actives raise or lower the signal
Outline: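 Fibroblasts (human foreskin, primary) dosed, 24 h, MIG by ELISA; fit bidirectional vs DMSO.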

[3] = read-out: Matrix Metallopeptidase 1 (MMP1), MMP1 (gene 4312); test: BSK_hDFCGF_MMP1: BioMAP Diversity Plus: hDFCGF Assay for Matrix Metallopeptidase 1 (MMP1) Biomarker Activity (AID 2283064); details: primary human foreskin fibroblasts; actives raise or lower the signal
Outline: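 Human foreskin fibroblasts exposed to chemical for 24 h; MMP1 detected by ELISA, with DMSO as baseline for bidirectional fitting.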

[4] = read-out: Vascular cell adhesion molecule 1 (VCAM1), VCAM1 (gene 7412); test: BSK_hDFCGF_VCAM1: BioMAP Diversity Plus: hDFCGF Assay for Vascular cell adhesion molecule 1 (VCAM1) Biomarker Activity (AID 2283065); details: primary human foreskin fibroblasts; actives raise or lower the signal;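 as to AC50: VCAM-1 protein level quantified by ELISA after 24 h chemical exposure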
Outline: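 ELISA read-out of VCAM-1 on human skin fibroblasts, 24 h post-dose; gain or loss of signal fitted bidirectionally against DMSO baseline.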

[5] = read-out: Plasminogen activator inhibitor-1 (PAI1), SERPINE1 (gene 5054); test: BSK_hDFCGF_PAI1: BioMAP Diversity Plus: hDFCGF Assay for Plasminogen activator inhibitor-1 (PAI1) Biomarker Activity (AID 2283066); details: primary human foreskin fibroblasts; actives raise or lower the signal
Outline: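 Fibroblasts from human foreskin were treated with test chemical. After 24 h, PAI-1 was measured by ELISA. Activity was fitted in both directions relative to DMSO.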

[6] = read-out: Intercellular Adhesion Molecule 1 (ICAM1), ICAM1 (gene 3383); test: BSK_KF3CT_ICAM1: BioMAP Diversity Plus: KF3CT Assay for Intercellular Adhesion Molecule 1 (ICAM1) Biomarker Activity (AID 2283067); details: primary human keratinocytes with fibroblasts; actives raise or lower the signal
Outline: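 ELISA readout of ICAM-1; KF3CT human skin co-culture (keratinocytes + foreskin fibroblasts), 24 h post-dose; gain/loss fit vs DMSO baseline.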

[7] = read-out: Interferon-gamma inducible Protein 10 (IP10), CXCL10 (gene 3627); test: BSK_KF3CT_IP10: BioMAP Diversity Plus: KF3CT Assay for Interferon-gamma inducible Protein 10 (IP10) Biomarker Activity (AID 2283068); details: primary human keratinocytes with fibroblasts; actives raise or lower the signal
Outline: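 KF3CT co-culture (keratinocytes + foreskin fibroblasts), 24 h compound, IP-10 by ELISA; bidirectional fit vs DMSO baseline.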

[8] = BSK_KF3CT_SRB: Viability Assessment in the BioMAP Diversity Plus: KF3CT Assay (AID 2283069); details: primary human keratinocytes with fibroblasts;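 also: read 24 h after compound addition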
Outline: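 Overt cytotoxicity is assessed as total protein by sulforhodamine B staining in parallel human skin co-cultures at 24 h after dosing. DMSO serves as negative control and baseline.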

[9] = read-out: Interleukin-1 alpha (IL1a), IL1A (gene 3552); test: BSK_KF3CT_IL1a: BioMAP Diversity Plus: KF3CT Assay for Interleukin-1 alpha (IL1a) Biomarker Activity (AID 2283070); details: primary human keratinocytes with fibroblasts; actives raise or lower the signal
Outline: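 Readout is IL-1a level by ELISA, compared bidirectionally with DMSO as baseline. Cells: human keratinocytes co-cultured with foreskin fibroblasts, harvested 24 h post-dose.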

[10] = read-out: TIMP metallopeptidase inhibitor 2 (TIMP2), TIMP2 (gene 7077); test: BSK_KF3CT_TIMP2: BioMAP Diversity Plus: KF3CT Assay for TIMP metallopeptidase inhibitor 2 (TIMP2) Biomarker Activity (AID 2283071); details: primary human keratinocytes with fibroblasts; actives raise or lower the signal
Outline: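 Chemicals were dosed onto human skin primary co-cultures of keratinocytes and foreskin fibroblasts, and TIMP-2 was measured by ELISA after 24 hours. Activity in either direction was fitted relative to DMSO.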

[11] = read-out: Transforming growth factor beta 1 (TGFb1), TGFB1 (gene 7040); test: BSK_KF3CT_TGFb1: BioMAP Diversity Plus: KF3CT Assay for Transforming growth factor beta 1 (TGFb1) Biomarker Activity (AID 2283072); details: primary human keratinocytes with fibroblasts; actives raise or lower the signal
Outline: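 KF3CT co-culture (keratinocytes + fibroblasts), 24 h exposure → TGF-b1 ELISA → bidirectional fit, DMSO = baseline. Parallel SRB total-protein staining (0.1% SRB, 10% TCA fixation, 560 nm) for cytotoxicity.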

[12] = read-out: C-C motif chemokine 2 (Homo sapiens) (UniProt P13500); test: BSK_KF3CT_MCP1: BioMAP Diversity Plus: KF3CT Assay for Monocyte Chemoattractant Protein 1 (MCP1/CCL2) Biomarker Activity (AID 2283073); details: primary human keratinocytes with fibroblasts; actives raise or lower the signal
Outline: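 KF3CT skin co-culture (keratinocytes/foreskin fibroblasts), 24 h post-dose; MCP-1 by ELISA; gain/loss of signal fit bidirectionally vs DMSO baseline.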

[13] = read-out: Matrix Metallopeptidase 9 (MMP9), MMP9 (gene 4318); test: BSK_KF3CT_MMP9: BioMAP Diversity Plus: KF3CT Assay for Matrix Metallopeptidase 9 (MMP9) Biomarker Activity (AID 2283074); details: primary human keratinocytes with fibroblasts; actives raise or lower the signal;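 as to AC50: MMP9 protein level quantified by ELISA in the co-culture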
Outline: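 Values come from bidirectional fitting relative to DMSO of MMP-9 levels, which were measured by ELISA. Measurements were taken 24 h after chemical dosing of a keratinocyte and foreskin fibroblast co-culture.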

[14] = read-out: urokinase plasminogen activator (uPA), PLAU (gene 5328); test: BSK_KF3CT_uPA: BioMAP Diversity Plus: KF3CT Assay for urokinase plasminogen activator (uPA) Biomarker Activity (AID 2283075); details: primary human keratinocytes with fibroblasts; actives raise or lower the signal
Outline: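 Values derive from bidirectional fitting against DMSO controls. Keratinocyte/foreskin fibroblast co-cultures received chemical; 24 h later uPA was detected by ELISA, with SRB total-protein staining in parallel wells for overt cytotoxicity.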

[15] = read-out: CD40, CD40 (gene 958); test: BSK_LPS_CD40: BioMAP Diversity Plus: LPS Assay for CD40 Biomarker Activity (AID 2283076); details: primary human HUVEC with PBMC; actives raise or lower the signal
Outline: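 ELISA readout of CD40 in HUVEC/PBMC co-culture (BSK_LPS system), 24 h post-dosing; bidirectional curve fit, DMSO baseline; parallel SRB total-protein staining for cytotoxicity.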

[16] = read-out: E-selectin (Homo sapiens) (UniProt P16581); test: BSK_LPS_Eselectin: BioMAP Diversity Plus: LPS Assay for Eselectin Biomarker Activity (AID 2283077); details: primary human HUVEC with PBMC; actives raise or lower the signal
Outline: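 ELISA readout of E-selectin, 24 h post-dose, HUVEC + PBMC co-culture (LPS system). Gain or loss of signal vs DMSO baseline, bidirectional fit.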

[17] = read-out: Interleukin-8 (IL8), CXCL8 (gene 3576); test: BSK_LPS_IL8: BioMAP Diversity Plus: LPS Assay for Interleukin-8 (IL8) Biomarker Activity (AID 2283078); details: primary human HUVEC with PBMC; actives raise or lower the signal
Outline: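 HUVEC + PBMC co-culture, LPS-activated; test chemicals dosed, IL-8 read by ELISA at 24 h. Bidirectional curve fit vs DMSO baseline (gain or loss of signal).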

[18] = BSK_LPS_SRB: Viability Assessment in the BioMAP Diversity Plus: LPS Assay (AID 2283079); details: primary human HUVEC with PBMC;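 also: total protein by sulforhodamine B absorbance as a cytotoxicity measure; measured one day after compound addition; fitted in both directions against DMSO so loss or gain of signal counts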
Outline: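 HUVEC + PBMC co-culture, LPS-stimulated; compound 24 h. 10% TCA fix, 0.1% SRB stain, A560. Bidirectional fit vs DMSO.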

[19] = read-out: Interleukin-1 alpha (IL1a), IL1A (gene 3552); test: BSK_LPS_IL1a: BioMAP Diversity Plus: LPS Assay for Interleukin-1 alpha (IL1a) Biomarker Activity (AID 2283080); details: primary human HUVEC with PBMC; actives raise or lower the signal
Outline: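 HUVEC/PBMC co-culture, LPS system; 24 h after dosing; IL-1a by ELISA; gain or loss of signal fitted bidirectionally vs DMSO baseline.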

[20] = read-out: Monocyte Chemoattractant Protein-1 (MCP1), CCL2 (gene 6347); test: BSK_LPS_MCP1: BioMAP Diversity Plus: LPS Assay for Monocyte Chemoattractant Protein-1 (MCP1) Biomarker Activity (AID 2283081); details: primary human HUVEC with PBMC; actives raise or lower the signal;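 as to AC50: secreted MCP-1 protein quantified by ELISA in culture supernatant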
Outline: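 ELISA read-out of MCP-1 after 24 h chemical dosing of a human umbilical vein endothelial cell/peripheral blood mononuclear cell co-culture stimulated with LPS. Gain or loss of signal fitted relative to DMSO controls.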

Measured: AC50

Sequence of E-selectin (Homo sapiens) (P16581 whole entry, looked up): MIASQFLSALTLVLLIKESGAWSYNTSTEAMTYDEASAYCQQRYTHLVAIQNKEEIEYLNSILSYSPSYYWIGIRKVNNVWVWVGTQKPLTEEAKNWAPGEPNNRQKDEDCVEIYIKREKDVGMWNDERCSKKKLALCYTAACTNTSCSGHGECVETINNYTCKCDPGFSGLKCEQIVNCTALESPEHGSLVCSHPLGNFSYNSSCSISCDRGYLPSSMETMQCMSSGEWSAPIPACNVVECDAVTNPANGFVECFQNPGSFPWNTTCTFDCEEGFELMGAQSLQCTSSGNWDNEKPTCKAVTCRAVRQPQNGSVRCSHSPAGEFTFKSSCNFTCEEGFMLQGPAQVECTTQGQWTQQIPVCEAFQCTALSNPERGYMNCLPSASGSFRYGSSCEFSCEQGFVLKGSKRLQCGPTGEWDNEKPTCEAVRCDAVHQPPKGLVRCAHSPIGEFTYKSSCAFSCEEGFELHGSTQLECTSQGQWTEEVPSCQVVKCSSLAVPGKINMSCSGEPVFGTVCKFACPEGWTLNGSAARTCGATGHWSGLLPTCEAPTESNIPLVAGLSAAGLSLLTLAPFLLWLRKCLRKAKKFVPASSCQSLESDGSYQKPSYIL

CCCCCCCCCCCCN1CCCC1=O
active: [1] 32.7 µM | [2] 39 µM | [3] 34.8 µM | [4] 33 µM | [5] 30.6 µM | [6] 36.8 µM | [7] 35.5 µM | [8] 33.4 µM | [9] 35.2 µM | [10] 31.3 µM | [11] 34.2 µM | [12] 34.3 µM | [13] 35 µM | [14] 36.7 µM | [15] 32.2 µM | [16] 33.8 µM | [17] 31.3 µM | [18] 27.4 µM | [19] 33 µM

CC(C)(C)c1cccc(C(C)(C)C)c1O
active: [1] 36.3 µM | [2] 34.9 µM | [3] 35.9 µM | [4] 35.5 µM | [5] 36.6 µM | [6] 37.9 µM | [7] 37.5 µM | [8] 33.8 µM | [9] 31 µM | [10] 37.1 µM | [11] 36.1 µM | [12] 34.4 µM | [13] 36.7 µM | [14] 39 µM
inactive: [15] | [16] | [17] | [18] | [19] | [20]

NC(=O)N1C(=O)C(C(=O)c2cc(Cl)cs2)c2cc(F)c(Cl)cc21 (configuration not stated)
active: [1] 5.17 µM | [2] 12.7 µM | [3] 10.3 µM | [4] 5.54 µM | [5] 1.71 µM | [6] 12.4 µM | [7] 8.07 µM | [8] 6.16 µM | [9] 12.9 µM | [10] 11.2 µM | [11] 7.48 µM | [13] 4.33 µM | [14] 12.5 µM | [15] 17.7 µM | [16] 1.47 µM | [18] 20 µM | [19] 20 µM | [20] 5.47 µM
inactive: [12] | [17]

CCCCCCCCCCCCCC[N+](C)(C)C
active: [1] 5.39 µM | [2] 7.37 µM | [3] 9.7 µM | [4] 4.06 µM | [5] 2.85 µM | [6] 12.8 µM | [7] 4.81 µM | [8] 5.24 µM | [9] 3.96 µM | [10] 5.45 µM | [11] 0.925 µM | [12] 8.89 µM | [13] 3.52 µM | [14] 4.33 µM | [15] 4.57 µM | [16] 10 µM | [17] 10.9 µM | [18] 5.37 µM | [19] 1.76 µM | [20] 5.01 µM

O=[N+]([O-])c1ccc(O)cc1
inactive: all assays above

NCC(F)(F)C(F)(F)C(F)(F)C(F)(F)C(F)(F)C(F)(F)C(F)(F)F
not listed: [11]
inactive: all other assays above

FC(F)(I)C(F)(F)C(F)(F)C(F)(F)C(F)(F)C(F)(F)I
active: [1] 6.72 µM [middle of 5 runs] | [2] 6.07 µM [middle of 5 runs] | [3] 5.8 µM [middle of 5 runs] | [4] 3.81 µM [middle of 5 runs] | [5] 5.44 µM [middle of 5 runs] | [6] 9.2 µM [middle of 5 runs] | [7] 7.76 µM [middle of 5 runs] | [8] 8.99 µM [middle of 5 runs] | [9] 7.77 µM [middle of 5 runs] | [10] 13.2 µM [middle of 5 runs] | [12] 6.01 µM [middle of 5 runs] | [13] 8.17 µM [middle of 5 runs] | [14] 11.7 µM [middle of 5 runs] | [19] 18 µM [middle of 5 runs] | [20] 36.5 µM [middle of 5 runs]

CCc1nn(C2CCCCC2)c2cc(C3(C#N)CCC(C(=O)O)CC3)ccc12 (configuration not stated)
inactive: [6] | [8] | [9] | [11]
active: [1] 3.54 µM | [2] 20 µM | [3] 8.18 µM | [4] 7.89 µM | [5] 5.35 µM | [7] 28.1 µM | [10] 11.5 µM | [12] 20 µM | [13] 8.4 µM | [14] 11.3 µM | [15] 2.51 µM | [16] 16.1 µM | [17] 20 µM | [18] 4.2 µM | [19] 1.15 µM | [20] 10.1 µM

CC(C)CCCCCCOC(=O)CCCCC(=O)OCCCCCCC(C)C
not listed: [20]
inactive: all other assays above

COCC(C)OCC(C)O (configuration not stated)
inactive: all assays above

CC[C@H](C)[C@@H](C(=O)O)n1sc2ccccc2c1=O
active: [19] 25.9 µM
inactive: all other assays above

Reference: PubChem BioAssay (EPA / NIEHS)
